Reference: the supplement of paper PMC12350171
Where a name gives a salt, the structure may show the parent alone.

Columns and labels:
Settings in all cases: 20 µM
[1] = test system: Salmonella enterica typhimurium; assay: growth AUC normalised to DMSO control (fraction of control); higher = less growth inhibition, active = hit call of the paper
Procedure, shortened: (§1)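 Pathogens were passaged twice under anaerobic conditions, then inoculated into pre-reduced mGAM plates at a starting OD578 of 0.01, with compound at 20 μM and 1% DMSO, and sealed with breathable membranes. For Haemophilus parainfluenzae, the medium was supplemented with hemin and NAD. OD578 was read every hour for 24 h in three biological replicates. Growth-curve AUC was calculated by the trapezoidal rule up to the exponential-to-stationary transition and normalised to DMSO controls on the same plate.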

[2] = test system: Shigella flexneri; assay: as above
Procedure, shortened: as §1

[3] = test system: Vibrio cholerae; assay: as above
Procedure, shortened: as §1

[4] = test system: Yersinia pseudotuberculosis; assay: as above
Procedure, shortened: as §1

[5] = test system: P. vulgatus RND KO; assay: growth AUC normalised to DMSO control (median) (fraction of control); higher = less growth inhibition, active = hit call of the paper
Procedure, shortened: (§2)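 Area under the growth curve, calculated by the trapezoidal rule up to entry into stationary phase, was normalised to vehicle wells on the same plate. Strains had been passaged twice overnight without oxygen and then grown in mGAM in 96-well plates from OD578 0.01, each with an approved-drug library compound at 20 μM in 1% DMSO. OD578 was read hourly over 24 h in an anaerobic incubator, and the median of three biological replicates is given.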

[6] = test system: P. vulgatus WT; assay: as above
Procedure, shortened: as §2

[7] = test system: S. enterica typhimurium WT; assay: as above
Procedure, shortened: as §2

[8] = test system: S. enterica typhimurium tolC KO; assay: as above
Procedure, shortened: as §2

Measured: growth AUC normalised to DMSO control
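Throughout, for growth AUC normalised to DMSO control (median): active when median AUC fell below 0.1.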

N=C(N)N/N=C/c1c(Cl)cccc1Cl [Guanabenz acetate]
inactive: [2] 0.998 | [3] 1.03 | [4] 0.973 | [5] 0.983 | [6] 0.98 | [7] 0.946 | [8] 0.967
active: [1] 0.936

CCOC(=O)Nc1ccc2c(c1)N(C(=O)CCN1CCOCC1)c1ccccc1S2 [Moricizine hydrochloride]
inactive: [1] 1.01 | [2] 0.997 | [3] 0.942 | [4] 1.01 | [5] 0.766 | [6] 0.638 | [7] 1.01 | [8] 0.957

CC1(C)O[C@@H]2C[C@H]3[C@@H]4C[C@H](F)C5=CC(=O)C=C[C@]5(C)[C@H]4[C@@H](O)C[C@]3(C)[C@]2(C(=O)CO)O1 [Flunisolide]
inactive: [1] 1.01 | [2] 1.05 | [3] 1.06 | [4] 0.984 | [5] 1.03 | [6] 1.05 | [7] 1 | [8] 1.01

Nc1ccc(C(=O)NCC(=O)O)cc1 [Aminohippuric acid]
inactive: [1] 1.03 | [2] 0.989 | [3] 0.998 | [4] 0.997 | [5] 0.992 | [6] 1.01 | [7] 1.01 | [8] 0.999

Clc1cccc(Cl)c1NC1=NCCN1 [Clonidine hydrochloride]
inactive: [1] 1.01 | [2] 1.02 | [3] 1.03 | [4] 1.01 | [5] 0.998 | [6] 1.04 | [7] 0.996 | [8] 1.01

N=C(N=C(N)N)N1CCOCC1 [Moroxidine hydrochloride]
inactive: [1] 0.999 | [2] 1 | [3] 0.991 | [4] 0.965 | [5] 1.01 | [6] 1.04 | [7] 1.01 | [8] 0.992

CC(C)NCC(O)COc1ccc(COCCOC(C)C)cc1 (stereo not given) [Bisoprolol hemifumarate]
inactive: [1] 1.03 | [2] 1.03 | [3] 1.05 | [4] 1.02 | [5] 1.02 | [6] 1.08 | [7] 1.01 | [8] 1.01

Nc1nc2c(ncn2COC(CO)CO)c(=O)[nH]1 [Ganciclovir]
inactive: [1] 0.988 | [2] 0.996 | [3] 1 | [4] 0.99 | [5] 0.978 | [6] 0.971 | [7] 0.992 | [8] 0.993

C[N+](C)(C)CCOC(N)=O [Carbachol chloride]
inactive: [1] 1.03 | [2] 1.07 | [3] 1.08 | [4] 1.01 | [5] 1.09 | [6] 1.05 | [7] 1.01 | [8] 1.01

Cc1ccc(S(=O)(=O)NC(=O)NN2CCCCCC2)cc1 [Tolazamide]
inactive: [1] 1.02 | [2] 1.04 | [3] 1.03 | [4] 0.997 | [5] 1.01 | [6] 1.02 | [7] 1.01 | [8] 0.999

NS(=O)(=O)Cc1noc2ccccc12 [Zonisamide]
inactive: [1] 1.01 | [2] 0.997 | [3] 0.997 | [4] 1 | [5] 1 | [6] 1 | [7] 0.998 | [8] 1.01

Clc1ccc(Nc2nnc(Cc3ccncc3)c3ccccc23)cc1 [Vatalanib]
inactive: [1] 1.01 | [2] 1.05 | [3] 1.01 | [4] 1.02 | [5] 0.98 | [6] 0.992 | [7] 1.01 | [8] 0.966

COc1cc([S+](C)[O-])ccc1-c1nc2cccnc2[nH]1 (stereo not given) [Sulmazole]
inactive: [1] 1.02 | [2] 1.03 | [3] 1.04 | [4] 1.02 | [5] 1.07 | [6] 1.08 | [7] 0.999 | [8] 0.987

CCCC1O[C@@H]2C[C@H]3[C@@H]4CCC5=CC(=O)C=C[C@]5(C)[C@H]4[C@@H](O)C[C@]3(C)[C@]2(C(=O)CO)O1 (stereo not given in full) [Budesonide]
inactive: [1] 0.978 | [2] 0.995 | [3] 0.987 | [4] 0.989 | [5] 0.968 | [6] 0.999 | [7] 0.991 | [8] 0.984

CN[C@H]1CC[C@@H](c2ccc(Cl)c(Cl)c2)c2ccccc21 [Sertraline]
inactive: [1] 0.992 | [2] 0.978 | [3] 0.928 | [4] 1.01 | [5] 0.998 | [6] 1.02 | [7] 0.999 | [8] 0.945
